Paper PMC8384837, “Expanding the binding specificity for RNA recognition by a PUF domain”

What was measured:
Assay in all cases: yeast three-hybrid, YBZ-1, SC-Leu-His + 0.5 mM 3-AT, 4 days
Conditions in all cases: tags: N-Gal4 AD-HA kept; label: inside an RPR1-promoter hybrid RNA with tandem MS2 sites; ssRNA
PUM1 PUF domain R3-LWR = PUM1 PUF domain R3-LWR (Homo sapiens, UniProt Q14671 828-1176, C935L;R936W;Q939R)
In short: (§1)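 Pumilio-1 PUF domain libraries, randomized at the three base-contacting residues of each repeat, were co-expressed with matching RNA elements from a centromeric plasmid in strain YBZ-1, which carries a LexA–MS2 coat fusion and a HIS3 reporter. Transformants grew for four days on SC-Leu (input) or on SC-Leu-His + 0.5 mM 3-AT (selection), and the repeat regions were PCR-amplified and Illumina-sequenced. The interaction score is the log change in variant frequency from input to selection. That logarithm is base 2, with a pseudocount of 1 where a variant was absent.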

PUM1 PUF domain R3-LWA = PUM1 PUF domain R3-LWA (Homo sapiens, UniProt Q14671 828-1176, C935L;R936W;Q939A)
In short: as §1

PUM1 PUF domain R3-GWA = PUM1 PUF domain R3-GWA (Homo sapiens, UniProt Q14671 828-1176, C935G;R936W;Q939A)
In short: as §1

PUM1 PUF domain R3-RRT = PUM1 PUF domain R3-RRT (Homo sapiens, UniProt Q14671 828-1176, C935R;Q939T)
In short: as §1

PUM1 PUF domain R7-RRW = PUM1 PUF domain R7-RRW (Homo sapiens, UniProt Q14671 828-1176, S1079R;N1080R;E1083W)
In short: as §1

PUM1 PUF domain R5-FHS = PUM1 PUF domain R5-FHS (Homo sapiens, UniProt Q14671 828-1176, C1007F;R1008H;Q1011S)
In short: as §1

PUM1 PUF domain R5-KER = PUM1 PUF domain R5-KER (Homo sapiens, UniProt Q14671 828-1176, C1007K;R1008E;Q1011R)
In short: as §1

PUM1 PUF domain R4-ARC = PUM1 PUF domain R4-ARC (Homo sapiens, UniProt Q14671 828-1176, N971A;H972R;Q975C)
In short: as §1

PUM1 PUF domain R1-KCS = PUM1 PUF domain R1-KCS (Homo sapiens, UniProt Q14671 828-1176, S863K;R864C;Q867S)
In short: as §1

PUM1 PUF domain R2-EWD = PUM1 PUF domain R2-EWD (Homo sapiens, UniProt Q14671 828-1176, N899E;Y900W;Q903D)
In short: as §1

PUM1 PUF domain R3-LWR, sequence (Q14671 828-1176 C935L/R936W/Q939R): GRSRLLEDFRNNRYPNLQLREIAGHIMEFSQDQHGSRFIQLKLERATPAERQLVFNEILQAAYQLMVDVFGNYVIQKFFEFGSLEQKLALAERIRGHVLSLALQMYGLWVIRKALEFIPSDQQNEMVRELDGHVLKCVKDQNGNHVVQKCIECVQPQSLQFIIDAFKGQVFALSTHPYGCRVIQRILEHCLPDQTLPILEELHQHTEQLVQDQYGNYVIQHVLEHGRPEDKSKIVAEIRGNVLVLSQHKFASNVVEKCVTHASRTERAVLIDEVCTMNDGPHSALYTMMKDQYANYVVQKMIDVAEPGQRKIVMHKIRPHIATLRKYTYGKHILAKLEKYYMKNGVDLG
PUM1 PUF domain R3-GWA, sequence (Q14671 828-1176 C935G/R936W/Q939A): as the sequence (Q14671 828-1176 C935L/R936W/Q939R) above, with L108G, R112A counted along it
PUM1 PUF domain R4-ARC, sequence (Q14671 828-1176 N971A/H972R/Q975C): as the sequence (Q14671 828-1176 C935L/R936W/Q939R) above, with L108C, W109R, R112Q, N144A, H145R, Q148C counted along it
PUM1 PUF domain R3-LWA, sequence (Q14671 828-1176 C935L/R936W/Q939A): as the sequence (Q14671 828-1176 C935L/R936W/Q939R) above, with R112A counted along it
PUM1 PUF domain R5-FHS, sequence (Q14671 828-1176 C1007F/R1008H/Q1011S): as the sequence (Q14671 828-1176 C935L/R936W/Q939R) above, with L108C, W109R, R112Q, C180F, R181H, Q184S counted along it
PUM1 PUF domain R7-RRW, sequence (Q14671 828-1176 S1079R/N1080R/E1083W): as the sequence (Q14671 828-1176 C935L/R936W/Q939R) above, with L108C, W109R, R112Q, S252R, N253R, E256W counted along it
PUM1 PUF domain R1-KCS, sequence (Q14671 828-1176 S863K/R864C/Q867S): as the sequence (Q14671 828-1176 C935L/R936W/Q939R) above, with S36K, R37C, Q40S, L108C, W109R, R112Q counted along it
PUM1 PUF domain R5-KER, sequence (Q14671 828-1176 C1007K/R1008E/Q1011R): as the sequence (Q14671 828-1176 C935L/R936W/Q939R) above, with L108C, W109R, R112Q, C180K, R181E, Q184R counted along it
PUM1 PUF domain R2-EWD, sequence (Q14671 828-1176 N899E/Y900W/Q903D): as the sequence (Q14671 828-1176 C935L/R936W/Q939R) above, with N72E, Y73W, Q76D, L108C, W109R, R112Q counted along it
PUM1 PUF domain R3-RRT, sequence (Q14671 828-1176 C935R/Q939T): as the sequence (Q14671 828-1176 C935L/R936W/Q939R) above, with L108R, W109R, R112T counted along it

Q: What does the source list for “GGCUAGAACUAGUGGAUCCCCCGGCGCCCGGCGGCUCGAGCCCGGGUAAGUGUAAUUAGUCUGCAUGCCGCCGGGCGCCAUGCCUGCAGGUCGACUCUAGAAAACAUG”?
A: binding signal (PUM1 PUF domain R3-LWR): 4.17 log2 enrichment (interaction score); binding signal (PUM1 PUF domain R3-LWA): 4.71 log2 enrichment (interaction score); binding signal (PUM1 PUF domain R3-GWA): 1.14 log2 enrichment (interaction score); binding signal (PUM1 PUF domain R3-RRT): 3.01 log2 enrichment (interaction score)

Q: With “GGCUAGAACUAGUGGAUCCCCCGGCGCCCGGCGGCUCGAGCCCGGGUAAGUCUAAAUAGUCUGCAUGCCGCCGGGCGCCAUGCCUGCAGGUCGACUCUAGAAAACAUG” as the sequence, how does the binding signal (PUM1 PUF domain R7-RRW) read?
A: 4.3 log2 enrichment (interaction score)

Q: “GGCUAGAACUAGUGGAUCCCCCGGCGCCCGGCGGCUCGAGCCCGGGUAAGUGUCAAUAGUCUGCAUGCCGCCGGGCGCCAUGCCUGCAGGUCGACUCUAGAAAACAUG” was tested. Which binding signal (PUM1 PUF domain R5-FHS) did it give?
A: 1.75 log2 enrichment (interaction score)

Q: What about the binding signal (PUM1 PUF domain R5-KER) of the same sequence?
A: 2.91 log2 enrichment (interaction score)

Q: With “GGCUAGAACUAGUGGAUCCCCCGGCGCCCGGCGGCUCGAGCCCGGGUAAGUGUUAAUAGUCUGCAUGCCGCCGGGCGCCAUGCCUGCAGGUCGACUCUAGAAAACAUG” as the sequence, how does the binding signal (PUM1 PUF domain R5-FHS) read?
A: 0.94 log2 enrichment (interaction score)

Q: For “GGCUAGAACUAGUGGAUCCCCCGGCGCCCGGCGGCUCGAGCCCGGGUAAGUGUAAGUAGUCUGCAUGCCGCCGGGCGCCAUGCCUGCAGGUCGACUCUAGAAAACAUG”, which binding signal (PUM1 PUF domain R3-LWR) is on record?
A: 5.5 log2 enrichment (interaction score)

Q: And the binding signal (PUM1 PUF domain R3-LWA)?
A: 5.58 log2 enrichment (interaction score)

Q: And the binding signal (PUM1 PUF domain R3-GWA)?
A: 2.87 log2 enrichment (interaction score)

Q: For “GGCUAGAACUAGUGGAUCCCCCGGCGCCCGGCGGCUCGAGCCCGGGUAAGUGUAUAUAGUCUGCAUGCCGCCGGGCGCCAUGCCUGCAGGUCGACUCUAGAAAACAUG”, which binding signal (PUM1 PUF domain R4-ARC) is on record?
A: 1.56 log2 enrichment (interaction score)

Q: With “GGCUAGAACUAGUGGAUCCCCCGGCGCCCGGCGGCUCGAGCCCGGGUAAGUGUAAAUCGUCUGCAUGCCGCCGGGCGCCAUGCCUGCAGGUCGACUCUAGAAAACAUG” as the sequence, how does the binding signal (PUM1 PUF domain R1-KCS) read?
A: 4.55 log2 enrichment (interaction score)

Q: With “GGCUAGAACUAGUGGAUCCCCCGGCGCCCGGCGGCUCGAGCCCGGGUAAGUGUAAAUUGUCUGCAUGCCGCCGGGCGCCAUGCCUGCAGGUCGACUCUAGAAAACAUG” as the sequence, how does the binding signal (PUM1 PUF domain R1-KCS) read?
A: 4.89 log2 enrichment (interaction score)

Q: For “GGCUAGAACUAGUGGAUCCCCCGGCGCCCGGCGGCUCGAGCCCGGGUAAGUGUAAAUAGUCUGCAUGCCGCCGGGCGCCAUGCCUGCAGGUCGACUCUAGAAAACAUG”, which binding signal (PUM1 PUF domain R5-FHS) is on record?
A: 2.12 log2 enrichment (interaction score)

Q: And the binding signal (PUM1 PUF domain R3-LWR)?
A: 2.03 log2 enrichment (interaction score)

Q: What about the binding signal (PUM1 PUF domain R3-LWA) of the same sequence?
A: 2.61 log2 enrichment (interaction score)

Q: And the binding signal (PUM1 PUF domain R4-ARC)?
A: 5.53 log2 enrichment (interaction score)

Q: What about the binding signal (PUM1 PUF domain R3-GWA) of the same sequence?
A: 3.32 log2 enrichment (interaction score)

Q: “GGCUAGAACUAGUGGAUCCCCCGGCGCCCGGCGGCUCGAGCCCGGGUAAGUUUAAAUAGUCUGCAUGCCGCCGGGCGCCAUGCCUGCAGGUCGACUCUAGAAAACAUG” was tested. Which binding signal (PUM1 PUF domain R7-RRW) did it give?
A: 4.75 log2 enrichment (interaction score)

Q: For “GGCUAGAACUAGUGGAUCCCCCGGCGCCCGGCGGCUCGAGCCCGGGUAAGUGUAAAGAGUCUGCAUGCCGCCGGGCGCCAUGCCUGCAGGUCGACUCUAGAAAACAUG”, which binding signal (PUM1 PUF domain R2-EWD) is on record?
A: 9.68 log2 enrichment (interaction score)

Q: For “GGCUAGAACUAGUGGAUCCCCCGGCGCCCGGCGGCUCGAGCCCGGGUAAGUGUACAUAGUCUGCAUGCCGCCGGGCGCCAUGCCUGCAGGUCGACUCUAGAAAACAUG”, which binding signal (PUM1 PUF domain R4-ARC) is on record?
A: 0.97 log2 enrichment (interaction score)

Q: “GGCUAGAACUAGUGGAUCCCCCGGCGCCCGGCGGCUCGAGCCCGGGUAAGUGUGAAUAGUCUGCAUGCCGCCGGGCGCCAUGCCUGCAGGUCGACUCUAGAAAACAUG” was tested. Which binding signal (PUM1 PUF domain R5-FHS) did it give?
A: 2.39 log2 enrichment (interaction score)
